Four compounds from PubChem BioAssay (NCATS) can be followed below.

Values joined by “and” are separate entries in the source; they are usually repeats but may differ in a detail not shown here. Equal values may be shown once. A number with no mark means an inactive call. Active and inactive are the calls of the source. How the calls were made is not given here.
Further: 0% is about no effect.

In one assay the target is Nuclear receptor subfamily 1 group I member 2 (Rattus norvegicus) (UniProt Q9R1A7). Briefly: qHTS assay for small molecule activators of the rat pregnane X receptor (rPXR) signaling pathway (AID 651751). Conditions: rPXR reporter cells, luciferase (One-Glo), 24 h.
Nuclear receptor subfamily 1 group I member 2 (Rattus norvegicus), sequence (Q9R1A7 whole entry, looked up): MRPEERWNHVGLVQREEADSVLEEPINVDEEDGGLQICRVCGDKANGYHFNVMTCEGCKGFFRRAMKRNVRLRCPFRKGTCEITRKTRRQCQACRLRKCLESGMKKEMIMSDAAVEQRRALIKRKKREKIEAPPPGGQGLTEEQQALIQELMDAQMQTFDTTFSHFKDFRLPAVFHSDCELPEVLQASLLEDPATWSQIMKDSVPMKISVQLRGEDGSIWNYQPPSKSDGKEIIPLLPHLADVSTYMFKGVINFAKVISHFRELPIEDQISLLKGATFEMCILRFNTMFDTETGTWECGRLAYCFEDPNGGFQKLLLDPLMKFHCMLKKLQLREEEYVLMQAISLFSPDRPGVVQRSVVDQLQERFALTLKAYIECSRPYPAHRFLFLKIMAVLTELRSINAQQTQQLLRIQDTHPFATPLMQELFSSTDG
As for `N[C@@H](Cc1cc(I)c(Oc2ccc(O)c(I)c2)c(I)c1)C(=O)O`, the max response is -4.55%.

In the case of `Oc1ccc(/C=C/c2cc(O)cc(O)c2)cc1`, the max response was -2.85% and -10.8%.

Regarding `O=C(OCc1ccccc1)c1ccc(O)cc1`, the max response was 2.15%.

`C[C@H]1O[C@@H](O[C@H]2[C@@H](O)C[C@H](O[C@H]3[C@@H](O)C[C@H](O[C@H]4CC[C@@]5(C)[C@H](CC[C@@H]6[C@@H]5C[C@@H](O)[C@]5(C)[C@@H](C7=CC(=O)OC7)CC[C@]65O)C4)O[C@@H]3C)O[C@@H]2C)C[C@H](O)[C@@H]1O`: the max response is -0.0646% and -4.92%.

Tested on in a further assay: not listed separately
Briefly: qHTS assay for small molecule activators of the human pregnane X receptor (PXR) signaling pathway (AID 720659). Conditions: DPX-2 HepG2 CYP3A4-luciferase, 24 h; series mostly up to 92.3 µM; activation: at the top concentration. For orientation: qHTS replaces the single test concentration by a dilution series.
With `N[C@@H](Cc1cc(I)c(Oc2ccc(O)c(I)c2)c(I)c1)C(=O)O`, the “activation” value is -1.33%.

As for `O=C(OCc1ccccc1)c1ccc(O)cc1`, the “activation” value is 2.92%.

Turning to `C[C@H]1O[C@@H](O[C@H]2[C@@H](O)C[C@H](O[C@H]3[C@@H](O)C[C@H](O[C@H]4CC[C@@]5(C)[C@H](CC[C@@H]6[C@@H]5C[C@@H](O)[C@]5(C)[C@@H](C7=CC(=O)OC7)CC[C@]65O)C4)O[C@@H]3C)O[C@@H]2C)C[C@H](O)[C@@H]1O`, the result was inactive.
